Compound activity (PubChem)
IDE exosite inh – exo-site inhibitors of human IDE, primary screen, biochemical, fluorescence anisotropy, probe displacement; AID 1259349, 2017; purified IDE, FL-6b probe fluorescence polarization; hits give low values; z-score at 20 µM; Insulin-degrading enzyme (Homo sapiens), P14735; 17,000 compounds, 6.3% hits;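 active = z-score of -3 or lower, meaning strong loss of probe binding signal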;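 also: His-tagged human IDE residues 42-1019 made in E. coli with 30 nM FL-6b probe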
* = called active by the depositor. Shown is part of a subset that was picked to be rich in hits.

SMILES | IDE exosite inh
C/C=C/c1ccc([C@H]2[C@@H](CO)N[C@@H]2CNC(=O)C2CCC2)cc1 | 1.1
C/C=C/c1ccc([C@@H]2[C@H](CO)N3C(=O)CN(C(=O)c4ccncc4)C[C@@H]23)cc1 | 0.7
COc1ccccc1NC(=O)N1CC(=O)N2[C@H](C1)[C@H](c1ccc(-c3cccc(C)c3)cc1)[C@@H]2CO | -1.8
COC(=O)[C@H]1[C@H](CO)[C@H]2Cn3c(ccc(C4=CCCCC4)c3=O)[C@H]2N1C(=O)c1ccccc1F | -0.75
CCC(=O)N1CCCCN2[C@H](C1)[C@H](c1ccc(-c3cccnc3)cc1)[C@@H]2CO | 2.5
Cn1cnc(S(=O)(=O)N2CCCCN3[C@H](C2)[C@@H](c2ccc(-c4ccc(F)cc4)cc2)[C@@H]3CO)c1 | 0.91
O=C(c1cccc(F)c1)N1CCCCN2[C@H](C1)[C@H](c1ccc(-c3ccncc3)cc1)[C@@H]2CO | 4.1
COc1ccc(NC(=O)N[C@@H]2CC[C@@H](CCNC(=O)CN3CCOCC3)O[C@@H]2CO)cc1 | -0.41
Cn1cnc(S(=O)(=O)N2CCCCN3[C@H](C2)[C@H](c2ccc(C4=CCCCC4)cc2)[C@@H]3CO)c1 | 0.24
CO[C@H](CN(C)C(=O)c1ccccc1F)[C@H](C)CN([C@H](C)CO)S(=O)(=O)c1ccc(F)cc1 | 2.4
N#C[C@@H]1[C@@H](c2ccccc2C2=CCCCC2)[C@@H](CO)N1C(=O)C1CCOCC1 | 0.74
O=C([C@@H]1[C@@H](CO)[C@@H]2Cn3c(ccc(C4=CCCC4)c3=O)[C@H]1N2C(=O)c1cccnc1)N1CCOCC1 | -0.95
C[C@@H]1CN([C@H](C)CO)C(=O)c2cc(NS(=O)(=O)c3cn(C)cn3)ccc2O[C@@H]1CN(C)S(=O)(=O)c1ccc(F)cc1 | 0.72
C/C=C/c1ccc([C@H]2[C@@H](CO)N(c3nc(CC)cs3)[C@H]2C#N)cc1 | 1.3
COc1ccc(NC(=O)Nc2ccc3c(c2)[C@H]2C[C@H](CC(=O)NCC(F)(F)F)O[C@H](CO)[C@H]2O3)cc1 | 0.45
CN(C)C(=O)c1ccc(-c2ccc([C@@H]3[C@@H](CO)N4CCCCN(Cc5ccncc5)C[C@H]34)cc2)cc1 | 1.1
CCCNC(=O)N1CC2(C1)CN(C(=O)NC1CCCC1)[C@@H](CO)c1[nH]c3cc(OC)ccc3c12 | -0.73
O=C(Nc1ccccc1)N1CC(=O)N2[C@H](C1)[C@@H](c1ccc(-c3ccc(F)cc3)cc1)[C@@H]2CO | -0.87
CC(C)(O)C#Cc1ccc([C@H]2[C@H](CO)N3CCCCN(C(=O)c4cccc(F)c4)C[C@@H]23)cc1 | 0.18
COc1ccccc1-c1ccc([C@@H]2[C@@H](CO)N3CCCCN(C(=O)c4ccncc4)C[C@H]23)cc1 | -0.66
CCC(=O)N1[C@H](CO)[C@H](c2ccc(-c3ccccc3OC)cc2)[C@@H]1CNC(C)=O | -15*
O=C(Nc1ccccc1F)N1CC(=O)N2[C@H](CO)[C@@H](c3ccc(-c4ccccc4)cc3)[C@@H]2C1 | -6*
COc1ccccc1CN1C[C@@H]2N[C@H](C1)C2c1ccc(-c2ccc(C(=O)N(C)C)cc2)cc1 (stereo partly drawn) | -0.092
COc1ccc(C#Cc2ccc([C@H]3[C@@H](CO)N4C(=O)CN(C(=O)c5ccccc5)C[C@@H]34)cc2)cc1 | 1.8
COCC(=O)N1[C@H](CO)[C@@H](c2ccccc2-c2cccc(OC)c2)[C@@H]1C#N | 1.3
SMILES | IDE exosite inh
CCC(=O)N1CC(=O)N2[C@H](CO)[C@H](c3ccc(-c4ccc(C#N)cc4)cc3)[C@H]2C1 | -0.89
O=C(Nc1ccccc1F)N1CC(=O)N2[C@H](CO)[C@H](c3ccc(C#Cc4ccccc4)cc3)[C@@H]2C1 | -1.5
COc1ccccc1-c1ccccc1[C@H]1[C@H](C#N)N(C(=O)C2CCC2)[C@H]1CO | -0.85
COc1ccc2c3c(n(C)c2c1)[C@@H](CO)N(Cc1ccccc1Cl)CC31CCN(C(=O)CC2CC2)CC1 | -3
C/C=C/c1ccc([C@H]2[C@@H](CO)N3C(=O)CN(Cc4ccc(F)cc4)C[C@@H]23)cc1 | -0.027
Cc1cccc(-c2ccc([C@@H]3[C@@H](CO)N4CCCCN(Cc5ccncc5)C[C@@H]34)cc2)c1 | -4.9*
Cc1cccc(-c2ccc([C@H]3[C@H]4CN(S(=O)(=O)c5ccccc5F)CCCCN4[C@H]3CO)cc2)c1 | -1.6
O=C(c1cccnc1)N1CC(=O)N2[C@@H](CO)[C@@H](c3ccc(-c4ccc(F)cc4)cc3)[C@@H]2C1 | 0.84
OC[C@@H]1[C@H](c2ccc(/C=C/c3ccccc3)cc2)[C@H]2CN(Cc3cccnc3)CCCCN12 | -5.4*
O=C(Nc1ccc(F)cc1)N1CCCCN2[C@H](CO)[C@H](c3ccc(-c4cccc(F)c4)cc3)[C@@H]2C1 | 5.3
CC(=O)N1CCCCN2[C@H](CO)[C@H](c3ccc(C#Cc4ccccc4F)cc3)[C@@H]2C1 | -4.9*
O=C(c1ccccc1F)N1CC(=O)N2[C@@H](CO)[C@H](c3ccc(-c4ccc(F)cc4)cc3)[C@@H]2C1 | 1.3
Cc1ccccc1-c1ccc([C@@H]2[C@@H](CO)N3CCCCN(C(=O)Nc4ccc(F)cc4)C[C@H]23)cc1 | 1.8
Cc1noc(C)c1NC(=O)N(C)C[C@@H]1Oc2ccc(NC(=O)CCCN(C)C)cc2C(=O)N([C@@H](C)CO)C[C@@H]1C | 0.41
O=C1N[C@@H](c2ccccc2)COCc2cn(nn2)CC[C@H]1Cc1ccc(C(F)(F)F)cc1 | -0.92
CN1c2ccc(-c3cccc(C#N)c3)cc2[C@@H]2[C@@H](CCN2C(=O)CN2CCOCC2)[C@H]1CO | 1.5
CCc1cnc(N2[C@H](C#N)[C@@H](c3ccc(C4=CCCC4)cc3)[C@@H]2CO)s1 | 5.3
N#C[C@@H]1[C@H](c2ccccc2)[C@H](CO)N1C(=O)c1cccnc1 | 2.1
O=C(C1CC1)N1CC(=O)N2[C@H](CO)[C@@H](c3ccc(C#Cc4cccc(F)c4)cc3)[C@@H]2C1 | -5.7*
COc1ccc(-c2ccc([C@H]3[C@@H](CO)N4C(=O)CN(C(=O)C5CCCC5)C[C@@H]34)cc2)cc1 | -2.5
Cc1cccc(-c2ccc([C@@H]3[C@@H](CO)N4C(=O)CN(C(=O)c5cnccn5)C[C@@H]34)cc2)c1 | -18*
COc1ccc2c3c([nH]c2c1)[C@H](CO)N(C(=O)NC(C)C)CC31CN(Cc2ccc(F)cc2)C1 | 1.4
Cn1cnc(S(=O)(=O)N2CCCCN3[C@H](C2)[C@H](c2ccc(-c4cccc(F)c4)cc2)[C@@H]3CO)c1 | 3.3
Cc1ccccc1-c1ccc([C@@H]2[C@H]3CN(S(=O)(=O)c4cn(C)cn4)CCCCN3[C@H]2CO)cc1 | -19*
O=C(Cc1ccccc1)N1CC(=O)N2[C@H](CO)[C@H](c3ccc(-c4cccc(F)c4)cc3)[C@@H]2C1 | 0.84
COc1cccc(-c2ccc([C@H]3[C@@H](CO)N4C(=O)CN(C(=O)c5ccncc5)C[C@H]34)cc2)c1 | -8*
C[C@@H]1CN([C@@H](C)CO)C(=O)Cc2cc(N(C)C)ccc2O[C@H]1CN(C)Cc1ccc(-c2ccccc2)cc1 | 1.3
Cc1ccc(S(=O)(=O)N2CC[C@@H]3[C@H]2c2cc(-c4cccc(C(=O)N(C)C)c4)ccc2N[C@@H]3CO)cc1 | 1.4
COCC#Cc1ccc([C@H]2[C@H]3CN(Cc4cncnc4)CCCCN3[C@H]2CO)cc1 | 1.3
